Hit rate of the full screen: of about 48,000 compounds, about 13,000 (27%) showed an effect of 50% or more. Some of the results follow.
Test system: Wolbachia pipientis
Experiment: Anti-Wolbachia Cell-Based Screen
Assay type: functional
Design: scale not given: in the data most compounds retested in dose-response had high values
Conditions: 5 µM

Structure (SMILES)	Percent Effect [%]
COc1cccc(C(=O)N2CCCC2c2ncc3c(n2)CCN(C)C3)c1 (stereo not given)	114.1
Cc1cc(=O)n(C)cc1NC(=O)Cc1ccc(C(F)(F)F)cc1	-20.5
Cc1cnn(CC2CN(CCCc3nc4ccccc4o3)CCO2)c1 (stereo not given)	130.7
COCc1csc(NC(=O)NCc2ccc(C)s2)n1	0.0103
O=C(N[C@@H]1CCC[C@@H](n2ccnc2)[C@@H]1O)c1ccc2c(c1)CCCC2	113.7
Fc1ccc(-n2cccn2)c(CN2CCCCC2CCn2ccnc2)c1 (stereo not given)	6.266
CCOCC(=O)N1CCC(CSCc2ccco2)CC1	4.494
c1cnnc(N[C@@H]2CC[C@@H]3CN(Cc4ccc5cc[nH]c5c4)C[C@@H]32)c1	79.05
CCN1CC(C(=O)NC(C)(C)C)CC1=O (stereo not given)	-9.629
CCS(=O)(=O)N1C[C@@H](O)[C@H](Oc2cccc(F)c2)C1	115.8
O=C(c1nc2c(s1)CCCN2C(=O)C1CC1)N1CCCC1	12.54
COc1ccc2c(c1)nc1n2[C@@H](CNCc2cnn(C)c2)COC1	1.636
COc1ccccc1CC1CCCN(CCC#N)C1 (stereo not given)	-6.976
COc1cccc(COC(C)C(=O)NCc2nnc3n2CCC3)c1 (stereo not given)	0.6682
COc1ncccc1C(=O)N1CCc2c(ncnc2N2CCOCC2)C1	105
CC(C)C(NC(=O)c1ccc(Cl)cc1Cl)C(=O)Nc1cnn(C)c1 (stereo not given)	12.86
Cc1cc(C(=O)N2CCCC(n3nc(C)cc3C)C2)on1 (stereo not given)	6.311
CC(=O)N1CCOC(c2cncc(CCC(=O)N(C)C)n2)C1 (stereo not given)	131.5
CCN(c1ccccc1C(=O)O)S(=O)(=O)c1cccc2cccnc12	-1.145
CCc1cnc(N2CCN(Cc3ccno3)CC2)s1	1.528
Cn1cc(C2CCCN2C(=O)c2cnc(-c3ncccn3)s2)cn1 (stereo not given)	107.5
COc1cccc(CNC(=O)c2cccnc2SC(C)C)c1	92.51

Structure (SMILES)	Percent Effect [%]
O=C1CC(C(=O)NCc2ccccc2Oc2ccccc2F)CCN1 (stereo not given)	91.68
CN(C)C[C@H]1C[C@@H]2CN(C(=O)c3ccco3)C[C@@H]2O1	-6.391
Cc1n[nH]c(C)c1CCNC(=O)Nc1ccc2c(c1)COC2	-11.47
CNC(=O)C1(N2CCC[C@H]2C(=O)NC2CC2)CCCCC1.Cl	-3.847
O=C(CCn1c(=O)oc2ccccc21)NCC(O)c1ccc(F)c(F)c1 (stereo not given)	132.5
Nc1ncc(C(=O)N2CCC(O)(CO)CC2)c(-c2ccccc2)n1	-11.61
CCCS(=O)(=O)N1C[C@@H]2CC[C@H](C1)N(Cc1cscn1)C2=O	-56.87
CN(C)C[C@@H]1CCC[C@@H]2CN(c3ncccn3)C[C@@H]21.O=C(O)C(F)(F)F	2.797
Cc1ccc(C2CN(Cc3cnc(-c4ccccn4)s3)CCO2)o1 (stereo not given)	1.384
CC(C#N)NS(=O)(=O)c1cccc(C(C)C)c1 (stereo not given)	0.8918
COc1ccc(SC(C)C(=O)N2CCC(C(N)=O)CC2)cc1 (stereo not given)	-1.042
COc1ccc(CNC(=O)Nc2ccc(=O)n(C)c2)cc1	-2.437
CC(C)c1noc(CCCC(=O)NC2CCS(=O)(=O)C2)n1 (stereo not given)	7.76
COc1c(CNC2CCc3c(F)cccc32)c(C)nn1C.Cl (stereo not given)	125.6
CCS(=O)(=O)c1ccccc1N1CCC(NC(=O)c2ccc[nH]2)CC1	7.844
CCN1C(=O)C[C@@H]2[C@@H]1CCN2S(=O)(=O)c1cccc(C)c1	-32.48
O=C(COC1CCCC1)N1C[C@@H]2COC[C@]2(COc2cccnc2)C1.O=C(O)C(F)(F)F	91.64
CCC(C)(C)NC(=O)c1ccc(NC(=O)NCc2cc(C)on2)cc1	-5.404
C[C@@H]1CN(Cc2c[nH]c(CC3CCCC3)n2)CC[C@]1(C)O	8.823
COC(=O)c1ccc(C(=O)N2CCCC(Nc3ccc(F)cc3)C2)cc1 (stereo not given)	-50.64
COc1ccc(CN2CCCC(N3CCCC3)C2)cc1Cn1cncn1 (stereo not given)	15.57
CC(C)(C)c1csc(C2CCCCN2C(=O)CCn2cncn2)n1 (stereo not given)	-13.47

Structure (SMILES)	Percent Effect [%]
COc1cccc2c1OCC(C(=O)NCCc1nnc(N)s1)C2 (stereo not given)	12.39
Cn1cnnc1C1CCCN(C(=O)NCCc2ccccc2F)C1 (stereo not given)	-7.484
O=C(CNCCn1cccn1)NCC1(c2ccccc2)CCOCC1	92.49
CN1CCOC(CNC(=O)Cc2coc(-c3ccccc3)n2)C1 (stereo not given)	107.6
Cn1cc(CNc2ccc(CCO)cc2)c(-c2ccncc2)n1	4.489
CCOC(=O)c1ccc(Nc2ccc(OC)c(N3CCCC3=O)c2)nc1	-0.2575
CN1CCN(Cc2nnc(C3CCN(CC4CC4)CC3)n2C)CC1	-21.66
CN1CC2(CCN(CC3CC3)CC2)COc2ccccc2S1(=O)=O.O=C(O)C(F)(F)F	105.1
CS(=O)(=O)NCCn1ccc(-c2cccs2)n1	-6.394
Cc1ccc(C(=O)NS(=O)(=O)c2ccc3c(c2)OCCCO3)o1	-8.261
CN1CCN(Cc2cnc3n2CCN(C(=O)c2cnccn2)C3)CC1	-7.558
CCOCCn1nc(C)cc1C(=O)N(C)Cc1cccc2ncccc12	6.003
CCN(CC)c1nc2sc(C(=O)NC(C)(C)C(=O)OC)cc2s1	3.402
CC(C)N(C)S(=O)(=O)N(Cc1cccs1)CC1CCCO1 (stereo not given)	1.212
Cc1ccc(C(=O)N2CCN(CC(O)c3ccc(F)cc3)CC2)s1 (stereo not given)	-1.791
CC1(C(N)=O)CN(CC2CCOCC2)CCO1 (stereo not given)	88.24
O=C(NCCNc1ccccn1)NC1CCCC1	1.673
O=C(CC1CCCC1)N[C@H]1CN(Cc2c[nH]cn2)C[C@@H]1C1CC1	-0.5907
CCCn1nnc2c(sc3nc(N4CCOCC4)c4c(c32)CCC4)c1=O	106.2
N#Cc1ccccc1C(=O)N1C[C@@H](CN2CCCCC2)[C@@H](CO)C1	-9.135
Cc1csc(C(=O)N2CC[C@H](Oc3cccnc3C)[C@@H](O)CC2)c1	110.7
c1cnc(N2CC3(CCN(C4CCOC4)CC3)c3ccccc32)nc1 (stereo not given)	13

Structure (SMILES)	Percent Effect [%]
COc1ccc(OC)c(C(=O)Nc2cccnc2-n2cncn2)c1	13.43
Cn1cc(C(=O)N[C@@H]2CN(Cc3ccc(F)cc3)[C@@H]3CCCO[C@@H]32)cn1.O=C(O)C(F)(F)F	-4.433
CN(C)CCC1CCN(Cc2ccn(C)c(=O)c2)CC1	112.8
Cc1nc(C)c(S(=O)(=O)NC(=O)c2cccs2)s1	102.2
CCOCCCNC(=O)CN(c1cccc(F)c1)S(C)(=O)=O	112.7
O=C(NCc1cccnc1)N1CCn2c(Cn3cccn3)cnc2C1	2.46
CC(C)c1noc(CS(=O)(=O)CC(=O)NCCOc2ccccc2)n1	13.06
COc1c(CNC2CCOc3c(F)cccc32)c(C)nn1C (stereo not given)	-5.109
Cc1cc(C)c2c(N3CCN(CCN4CCOCC4)CC3)ncnc2n1	8.578
COc1nc2ccn(CCc3cc(O)nc(C)n3)c(=O)c2cc1C#N	-7.353
COc1cc(OC)cc(C(=O)N(C)Cc2nnc3ccccn23)c1	132.8
NC(=O)Nc1cc(F)ccc1SCC(F)F	-8.756
Cc1cc(C)c(C(=O)NC2CCN(c3ncccc3C#N)CC2)c(=O)[nH]1	4.704
c1cnc(N2CCCn3c(nnc3Cn3cccn3)C2)nc1	3.271
CN(C)c1cccc(CNC(=O)Nc2ccc3[nH]nnc3c2)n1	0.1018
O=C(CCO)N1C[C@H]2CC[C@@H]1CN(C1Cc3ccccc3C1)C2	7.309
CN1C(=O)C2(CCN(S(=O)(=O)C3CC3)CC2)c2ccccc21	-8.422
CC(C)N(C)Cc1noc2c1CN(C(=O)c1ccsc1)CC2	5.959
Cc1nc(C)n(CC2CCCN2Cc2cn3ccsc3n2)n1 (stereo not given)	1.786
Cc1nc(CN2CCCC(CCc3ccccc3F)C2)c[nH]1 (stereo not given)	15.72
CN(C)C(=O)COC1COC2(CCN(c3cnccn3)CC2)C1.O=C(O)C(F)(F)F (stereo not given)	7.565
COC1CCN(C(=O)c2ccccc2NCc2cccnc2)CC1	112.6

Structure (SMILES)	Percent Effect [%]
COc1cccc(CCNC(=O)CN2CCN(C)CC2C)c1 (stereo not given)	5.841
CNC(=O)CN1CC[C@H]2CN(C(=O)c3ccc(C)cc3)C[C@H]2C1.O=C(O)C(F)(F)F	117
CCc1ccc2c(C3CN(CC4CCC4)C3)ncn2c1.O=C(O)C(F)(F)F	1.201
C[S+]([O-])c1nncn1CC(=O)c1cccc(C(F)(F)F)c1 (stereo not given)	-15.18
COC(=O)CSCc1noc(-c2ccc(Cl)cc2)n1	23.78
COc1cc(C)cc(OC)c1C(C(=O)O)N(C)Cc1c(C)nn(C)c1C (stereo not given)	77.2
Cc1nc(NCc2nncn2C2CC2)c2c(CC(C)C)csc2n1	109.7
CC(C)n1[nH]c(=O)c2c1NC(=O)CC2c1cccnc1 (stereo not given)	10.81
CN(CC(=O)N1CCC(Oc2ccc(C(F)(F)F)cn2)CC1)S(C)(=O)=O	103.2
CN(CC(=O)N1CCCC1Cn1cccn1)C1CC1 (stereo not given)	-6.628
COc1cc(C(=O)NCc2ccc3c(c2)CCCN3C)cc(OC)c1Br	103.6
COC(C)(C)C(=O)N[C@H]1CN(c2ncccc2C(N)=O)C[C@@H]1C(C)C	2.672
Cn1cc(CNC(=O)c2cc3c(s2)CCCCC3)cn1	-22.89
N#Cc1ccc(SCCOCCO)c(F)c1	-11.88
Cn1cc(CN2CCCn3cnc(CN4CCCC4=O)c3C2)cn1	-11.95
CC(NC(=O)N(C)Cc1cnn(C)c1)c1nncn1C (stereo not given)	-30.3
Cc1ccc(-c2nc(CCNC(=O)CCN3CCOC3=O)co2)cc1	4.701
CC(Cn1ccnc1)NC(=O)N1CCCN(Cc2cccs2)CC1 (stereo not given)	98.79
Cc1ccc(C(=O)OC(C)Cn2cccn2)c(=O)[nH]1 (stereo not given)	-0.638
CC(C)NC1CCc2c(ccc(=O)n2CCN2CCCC2=O)C1.O=C(O)C(F)(F)F (stereo not given)	-4.2
CC1CNC(=O)CCN1Cc1cc(O)c2cccc(F)c2n1 (stereo not given)	-25.66
O=C(Cc1ccc2c(c1)OCO2)N[C@@H]1CCNC[C@H]1O	-5.906
